Results from the supplement of paper PMC12350171.
Structures can show the parent of a compound that is named as a salt. Values without a mark were called inactive.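 How the source made its calls: active = AUC significantly below DMSO controls by Student t-fit with adjusted P under 0.01; inactive = not significantly reduced.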

The compounds below were run on Haemophilus parainfluenzae (assay: growth AUC normalised to DMSO control (fraction of control); higher = less growth inhibition, active = hit call of the paper). Settings: 20 µM.
Summary of the method: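 Pathogens passaged twice anaerobically were inoculated at a starting OD578 of 0.01 into pre-reduced mGAM plates with drug at 20 μM and 1% DMSO, sealed with breathable membranes. Haemophilus parainfluenzae medium was supplemented with hemin and NAD. OD578 was read hourly for 24 h, with three biological replicates. Growth-curve AUC was computed by the trapezoidal rule up to the exponential-to-stationary transition and normalised to DMSO controls on the same plate.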

Q: For CC[N+](C)(CC)CCOC(=O)C1c2ccccc2Oc2ccccc21 [Methantheline bromide], which “growth AUC normalised to DMSO control” value is on record?
A: 1.04

Q: N=C(N)NC(=O)Cc1c(Cl)cccc1Cl [Guanfacine hydrochloride] was tested. Which “growth AUC normalised to DMSO control” value did it give?
A: 1.01

Q: For OC(CCCN1CCCCC1)(c1ccccc1)c1ccccc1 [Diphenidol hydrochloride], which “growth AUC normalised to DMSO control” value is on record?
A: 1

Q: With CN1CCC(OC(c2ccccc2)c2ccccc2)CC1 [Diphenylpyraline hydrochloride] as the compound, how does the “growth AUC normalised to DMSO control” value read?
A: 0.996

Q: Which “growth AUC normalised to DMSO control” value does the source give for CN(N=O)C(=O)N[C@H]1C(O)O[C@H](CO)[C@@H](O)[C@@H]1O (mixture of isomers) [Streptozotocin] here?
A: 0.172 (active)

Q: For CC(=O)O[C@]1(C(C)=O)CC[C@H]2[C@@H]3C=C(C)C4=CC(=O)CC[C@@H]4[C@H]3CC[C@@]21C [Nomegestrol acetate], which “growth AUC normalised to DMSO control” value is on record?
A: 0.976

Q: O=C(CCCN1CCC(O)(c2ccc(Br)cc2)CC1)c1ccc(F)cc1 [Bromperidol] was tested. Which “growth AUC normalised to DMSO control” value did it give?
A: 1.02

Q: How did the “growth AUC normalised to DMSO control” value turn out when C[C@@H](O)[C@H]1C(=O)N2C(C(=O)O)=C(S[C@@H]3CN[C@H](C(=O)N(C)C)C3)[C@H](C)[C@H]12 [Meropenem] was run?
A: 0.283 (active)

Q: For Nc1nc(=O)c2c([nH]1)NC[C@@H](CNc1ccc(C(=O)N[C@@H](CCC(=O)O)C(=O)O)cc1)N2C=O [Folinic acid calcium salt], which “growth AUC normalised to DMSO control” value is on record?
A: 1

Q: With CCN(CC)CCOC(=O)C(c1ccccc1)c1ccccc1 [Adiphenine hydrochloride] as the compound, how does the “growth AUC normalised to DMSO control” value read?
A: 1.02

Q: CC(C(=O)O)c1ccc(C(=O)c2ccccc2)s1 (centres undefined) [Tiaprofenic acid] was tested. Which “growth AUC normalised to DMSO control” value did it give?
A: 1

Q: How did the “growth AUC normalised to DMSO control” value turn out when CC(=O)NCCCS(=O)(=O)O [Acamprosate calcium] was run?
A: 0.988

Q: Which “growth AUC normalised to DMSO control” value does the source give for Cn1c(=O)c2c(ncn2CC(O)CO)n(C)c1=O (centres undefined) [Diprophylline] here?
A: 0.994

Q: Which “growth AUC normalised to DMSO control” value does the source give for CN(CCCCCCCCCCN(C)C(=O)Oc1cccc([N+](C)(C)C)c1)C(=O)Oc1cccc([N+](C)(C)C)c1 [Demecarium bromide] here?
A: 0.923

Q: For CCC(C)n1ncn(-c2ccc(N3CCN(c4ccc(OCC5COC(Cn6cncn6)(c6ccc(Cl)cc6Cl)O5)cc4)CC3)cc2)c1=O (centres undefined) [Itraconazole], which “growth AUC normalised to DMSO control” value is on record?
A: 1.09

Q: O=C(O)CNC(=O)C(CS)Cc1ccccc1 (centres undefined) [Thiorphan] was tested. Which “growth AUC normalised to DMSO control” value did it give?
A: 0.891

Q: Which “growth AUC normalised to DMSO control” value does the source give for OC(CCN1CCCCC1)(c1ccccc1)C1CC2C=CC1C2 (centres undefined) [Biperiden hydrochloride] here?
A: 0.95

Q: With CCCCC(=O)O[C@H]1CC[C@H]2[C@@H]3CCc4cc(O)ccc4[C@H]3CC[C@]12C [Estradiol Valerate] as the compound, how does the “growth AUC normalised to DMSO control” value read?
A: 1.06

Q: Nc1ncnc2c1ncn2[C@@H]1O[C@H](CO)[C@@H](O)[C@@H]1O [Vidarabine] was tested. Which “growth AUC normalised to DMSO control” value did it give?
A: 0.96

Q: How did the “growth AUC normalised to DMSO control” value turn out when CCOc1ccc2ccccc2c1C(=O)N[C@@H]1C(=O)N2[C@@H]1SC(C)(C)[C@@H]2C(=O)O [Nafcillin sodium salt monohydrate] was run?
A: 0.899

Q: Which “growth AUC normalised to DMSO control” value does the source give for COc1ccc(C2CNC(=O)C2)cc1OC1CCCC1 (centres undefined) [Rolipram] here?
A: 0.952

Q: With O=C1NCCN1CCN1CCC(c2cn(-c3ccc(F)cc3)c3ccc(Cl)cc23)CC1 [Sertindole] as the compound, how does the “growth AUC normalised to DMSO control” value read?
A: 1

Q: Clc1ccc2c(c1)CCc1cccnc1C2=C1CCNCC1 [Desloratadine] was tested. Which “growth AUC normalised to DMSO control” value did it give?
A: 1.03

Q: For C[C@H](CCC(=O)O)[C@H]1CC[C@H]2[C@@H]3CC[C@@H]4C[C@H](O)CC[C@]4(C)[C@H]3CC[C@]12C [Lithocholic acid], which “growth AUC normalised to DMSO control” value is on record?
A: 1.04

Q: How did the “growth AUC normalised to DMSO control” value turn out when C[C@@H]1C[C@H]2[C@@H]3CCC4=CC(=O)C=C[C@]4(C)[C@@]3(Cl)[C@@H](O)C[C@]2(C)[C@@]1(OC(=O)c1ccco1)C(=O)CCl [Mometasone furoate] was run?
A: 1.05

Q: How did the “growth AUC normalised to DMSO control” value turn out when CC(=O)/N=c1/sc(S(N)(=O)=O)nn1C [Methazolamide] was run?
A: 1

Q: With C[n+]1ccccc1/C=N/O [Pralidoxime chloride] as the compound, how does the “growth AUC normalised to DMSO control” value read?
A: 0.915

Q: For CC1=C(/C=C/C(C)=C/C=C/C(C)=C\C(=O)O)C(C)(C)CCC1 [Isotretinoin], which “growth AUC normalised to DMSO control” value is on record?
A: 1.02

Q: Which “growth AUC normalised to DMSO control” value does the source give for CCN1CCN(C(=O)N[C@@H](C(=O)N[C@@H]2C(=O)N3C(C(=O)O)=C(CSc4nnnn4C)CS[C@H]23)c2ccc(O)cc2)C(=O)C1=O [Cefoperazone dihydrate] here?
A: 0.0355 (active)

Q: Cc1ncc([N+](=O)[O-])n1CC(O)CCl (centres undefined) [Ornidazole] was tested. Which “growth AUC normalised to DMSO control” value did it give?
A: 1

Q: CCCN(CCC)S(=O)(=O)c1ccc(C(=O)O)cc1 [Probenecid] was tested. Which “growth AUC normalised to DMSO control” value did it give?
A: 1.02

Q: For CCCCNc1cc(C(=O)O)cc(S(N)(=O)=O)c1Oc1ccccc1 [Bumetanide], which “growth AUC normalised to DMSO control” value is on record?
A: 0.991

Q: Which “growth AUC normalised to DMSO control” value does the source give for Nc1nc2c(ncn2COCCO)c(=O)[nH]1 [Acyclovir] here?
A: 1.01

Q: Which “growth AUC normalised to DMSO control” value does the source give for Cc1cccn2c(=O)c(-c3nnn[nH]3)cnc12 [Pemirolast potassium] here?
A: 0.933

Q: O=S(=O)(O)CCS [Coenzyme M] was tested. Which “growth AUC normalised to DMSO control” value did it give?
A: 1.06

Q: Which “growth AUC normalised to DMSO control” value does the source give for C/C(=C(\CCOP(=O)(O)O)SC(=O)c1ccccc1)N(C=O)Cc1cnc(C)nc1N [Benfotiamine] here?
A: 0.999

Q: How did the “growth AUC normalised to DMSO control” value turn out when CNC(=C[N+](=O)[O-])NCCSCc1ccc(CN(C)C)o1 [Ranitidine hydrochloride] was run?
A: 0.992

Q: How did the “growth AUC normalised to DMSO control” value turn out when COC(=O)C1=C(C)NC(C)=C(C(=O)OCCN(C)Cc2ccccc2)C1c1cccc([N+](=O)[O-])c1 (centres undefined) [Nicardipine hydrochloride] was run?
A: 1.01

Q: For CCC[C@H](N[C@@H](C)C(=O)N1[C@H](C(=O)O)C[C@@H]2CCCC[C@@H]21)C(=O)OCC [Perindopril], which “growth AUC normalised to DMSO control” value is on record?
A: 1.01
